Assay results taken from PubChem BioAssay (NCI).
About 83,000 compounds went through this panel and 20% of them were active in at least one assay; those are over-represented in the sample as a whole.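 Step 1: grow cells in 96-well plates. Step 2: add test compound at a single concentration. Step 3: incubate 48 h. Step 4: record percent growth.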 Activity calls are given as the source filed them. Rule for the calls: active = growth percent below 10; inactive = the rest.

Experiments:
Assay in all cases: NCI-60 one-dose screen, 48 h (100 = growth as untreated, 0 = no growth, -100 = all killed)
Conditions in all cases: 10 µM unless noted
[1] = system: NCI-H23 lung
[2] = system: NCI-H226 lung
[3] = system: NCI-H322M lung
[4] = system: HOP-62 NSCLC
[5] = system: NCI-H460 lung
[6] = system: NCI-H522 lung
[7] = system: A549/ATCC NSCLC
[8] = system: 786-0 renal
[9] = system: COLO 205 colon
[10] = system: DU-145 prostate
[11] = system: K-562 leukemia
[12] = system: MALME-3M melanoma
[13] = system: MDA-MB-231 breast
[14] = system: RXF 393 renal
[15] = system: SF-268 CNS
[16] = system: SF-295 CNS
[17] = system: SF-539 CNS
[18] = system: UACC-257 melanoma
[19] = system: M14 melanoma
[20] = system: HOP-92 NSCLC

Measured: growth

c1ccc(-c2nnc(-c3c[nH]c4ncccc34)s2)cc1
inactive: [1] 92.6% | [2] 87.9% | [3] 95.7% | [4] 98.6% | [5] 96.4% | [6] 87.7% | [7] 95.6% | [8] 104% | [9] 115% | [10] 87.4% | [11] 83.9% | [12] 88% | [13] 86.8% | [14] 94.5% | [15] 86.2% | [16] 96.8% | [17] 96.9% | [18] 109% | [19] 97.8%

O=C1/C(=C/c2ccc(OCc3ccccc3)cc2)Oc2cc(OCCN3CCCCC3)ccc21
active: [11] 9.17%
inactive: [1] 74.5% | [2] 89.6% | [3] 97.9% | [4] 95.7% | [5] 70.3% | [6] 87.5% | [7] 80.1% | [8] 69% | [9] 105% | [10] 91.9% | [12] 67.8% | [13] 80.9% | [14] 60.8% | [15] 77.4% | [16] 92.9% | [17] 69.5% | [18] 90% | [19] 60.8%

Cc1ccc2c(n1)C(=O)C(Cl)=C(Nc1ccc(N3CCN(C)CC3)cc1)C2=O
inactive: [1] 16.7% | [2] 105% | [3] 97.3% | [5] 97.2% | [7] 97.6% | [8] 52.2% | [9] 82.5% | [14] 62.8% | [15] 77.7% | [16] 99.4% | [18] 57.2%
active: [20] -86.3% | [6] -63.8% | [10] -18.7% | [11] -12.3% | [12] -75.5% | [13] -62.8% | [17] -24.5%

CC1(C)CC[C@]2(C(=O)O)CC[C@]3(C)C(=CC[C@@H]4[C@@]5(C)C/C(=C/c6ccco6)C(=O)C(C)(C)[C@@H]5CC[C@]43C)[C@@H]2C1
active: [1] -25.6% [100 µM] | [2] -42.4% [100 µM] | [3] -48.8% [100 µM] | [4] -85.3% [100 µM] | [5] -55.9% [100 µM] | [6] -39.3% [100 µM] | [7] -4.53% [100 µM] | [8] -19.5% [100 µM] | [9] -80.7% [100 µM] | [10] -45% [100 µM] | [12] -80.7% [100 µM] | [13] -77.9% [100 µM] | [14] -68.5% [100 µM] | [15] -27.2% [100 µM] | [16] -56.2% [100 µM] | [17] -83.3% [100 µM] | [18] -23.7% [100 µM] | [19] -31.5% [100 µM]
inactive: [11] 10.5% [100 µM]

CC1(C)CC[C@]23CC[C@]4(C)[C@H](CC[C@@H]5[C@@]6(C)C/C(=C/c7cccnc7)C(=O)C(C)(C)[C@@H]6CC[C@]54C)[C@H]2[C@H]1OC3=O
inactive: [1] 46.7% [100 µM] | [2] 24.6% [100 µM] | [3] 65.2% [100 µM] | [4] 25.2% [100 µM] | [5] 23.2% [100 µM] | [6] 30.5% [100 µM] | [7] 44.8% [100 µM] | [8] 45.5% [100 µM] | [9] 23.1% [100 µM] | [10] 56.9% [100 µM] | [11] 33% [100 µM] | [12] 31.2% [100 µM] | [13] 35.8% [100 µM] | [14] 38.8% [100 µM] | [15] 66.3% [100 µM] | [16] 46.7% [100 µM] | [17] 63.2% [100 µM] | [18] 31.9% [100 µM] | [19] 52.1% [100 µM]

O=C(CCCSc1nc(-c2ccccc2)cc(-c2ccccc2)n1)NO
active: [1] -2.58% | [2] -6.97% | [4] -8.18% | [5] 6.46% | [6] -9.12% | [7] -1.91% | [8] 7.15% | [9] -14% | [11] 6.51% | [12] 7.62% | [14] -21.7% | [15] 0.164% | [16] 4.39% | [17] 6.64% | [18] -2.82%
inactive: [3] 12.6% | [10] 13.3% | [13] 19.8%

Oc1cc(Nc2ccnc3cc(Cl)ccc23)c2ncccc2c1
inactive: [1] 73.8% | [2] 91% | [3] 99.7% | [4] 74.4% | [5] 75.5% | [6] 76.7% | [7] 84.2% | [8] 106% | [9] 96.4% | [10] 58.4% | [11] 76.6% | [12] 52% | [13] 14.8% | [14] 68.6% | [15] 73.8% | [16] 108% | [17] 93.9% | [18] 82.2% | [19] 75.8%

CC(C)OC(=O)Nc1cc(F)ccc1F
inactive: [1] 92.9% | [2] 90.9% | [3] 90.8% | [4] 101% | [5] 106% | [6] 99.8% | [7] 99.7% | [8] 103% | [9] 105% | [10] 110% | [11] 97.4% | [12] 92.7% | [13] 97% | [14] 106% | [15] 103% | [16] 97.5% | [17] 92.1% | [18] 96.9% | [19] 96.6%

CC1(C)C(=O)/C(=C\c2cccnc2)C[C@]2(C)[C@H]3CC[C@@H]4[C@H]5[C@H](C(=O)/C=C/c6cccnc6)CC[C@]5(C(=O)O)CC[C@@]4(C)[C@]3(C)CC[C@@H]12
active: [1] -60.4% [100 µM] | [2] -37.4% [100 µM] | [3] -97.2% [100 µM] | [4] -66.8% [100 µM] | [5] -43.9% [100 µM] | [6] -71.6% [100 µM] | [7] -13.6% [100 µM] | [8] -39.5% [100 µM] | [9] -55.9% [100 µM] | [10] -80.6% [100 µM] | [11] 6.57% [100 µM] | [12] -73.8% [100 µM] | [13] -34.6% [100 µM] | [14] -61.9% [100 µM] | [15] -34.9% [100 µM] | [16] -75.8% [100 µM] | [17] -56.9% [100 µM] | [18] -52% [100 µM] | [19] -38.4% [100 µM]

C=C(C)[C@@H]1CC[C@]2(C(=O)NCCNCCNCCN)CC[C@]3(C)[C@H](CC[C@@H]4[C@@]5(C)CC[C@H](O)C(C)(C)[C@@H]5CC[C@]43C)[C@@H]12
active: [1] -51.7% [100 µM] | [2] -23.6% [100 µM] | [3] -83.8% [100 µM] | [4] -69.1% [100 µM] | [5] -100% [100 µM] | [6] -57.8% [100 µM] | [7] -64.6% [100 µM] | [8] -83.5% [100 µM] | [9] -19.5% [100 µM] | [10] -8.34% [100 µM] | [11] -15.8% [100 µM] | [12] -100% [100 µM] | [13] -56.9% [100 µM] | [14] -82.9% [100 µM] | [15] -31% [100 µM] | [16] -84.7% [100 µM] | [17] -100% [100 µM] | [18] -39.6% [100 µM] | [19] -31% [100 µM]

Nc1cc(Cl)cc2cccnc12
inactive: [1] 88.6% | [2] 81.4% | [3] 116% | [4] 95.5% | [5] 112% | [6] 96.7% | [7] 111% | [8] 109% | [9] 124% | [10] 109% | [11] 98.1% | [12] 122% | [13] 95.8% | [14] 112% | [15] 88% | [16] 114% | [17] 98% | [18] 127% | [19] 115%

CN(C)c1ccc(N=Nc2ccc3ccccc3c2)cc1
inactive: [1] 91.5% | [2] 79.9% | [3] 89.6% | [4] 110% | [5] 87.5% | [6] 71.7% | [7] 92% | [8] 122% | [9] 73.7% | [10] 98.9% | [11] 82.6% | [12] 101% | [13] 69.5% | [14] 97.7% | [15] 87.8% | [16] 107% | [17] 93% | [18] 102% | [19] 99.1%

COc1ncnc2c(-c3ccccc3)cn(COCc3ccccc3)c12
inactive: [1] 45.8% | [2] 66.5% | [3] 86.6% | [4] 75.6% | [5] 34.1% | [6] 36.2% | [7] 51.1% | [8] 60.7% | [9] 78.3% | [10] 86.6% | [11] 29.5% | [12] 51.9% | [13] 56.9% | [14] 70.3% | [15] 74.4% | [16] 52.6% | [17] 84.1% | [18] 40% | [19] 44.1%

O=C(Nc1cc(F)cc2cccnc12)c1cnc(N2CCNCC2)cn1
inactive: [1] 83.4% | [2] 100% | [3] 69.3% | [4] 85.2% | [5] 80.6% | [6] 54.5% | [7] 88.1% | [8] 89.1% | [9] 13.9% | [10] 75.2% | [11] 19.8% | [12] 59.6% | [13] 71.8% | [14] 54.1% | [15] 77.4% | [16] 89.3% | [17] 85.5% | [18] 88% | [19] 86.1%

Cc1ccccc1OC(=O)c1cccc(Cl)c1
inactive: [1] 108% | [2] 108% | [3] 114% | [4] 145% | [5] 109% | [6] 95.5% | [7] 102% | [8] 112% | [9] 129% | [10] 126% | [11] 95.4% | [12] 97.3% | [13] 118% | [14] 113% | [15] 101% | [16] 122% | [17] 101% | [18] 111% | [19] 110%
